The values that follow come from PubChem BioAssay AID1719 (National Center for Advancing Translational Sciences (NCATS), 2009).

The other results are listed elsewhere or left out. Records with an inconclusive call do not appear. Calls of active or inactive are those of the source.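 Rule for the calls: active = compounds whose electron micrographs showed tau fibrils broken into shorter filaments or fragments, graded high on fibril breakup; inconclusive = micrographs gave an unclear fibril picture; inactive = the rest.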

Chain of Microtubule-associated protein tau (Homo sapiens) (P10636 561-689 P618L limits assumed): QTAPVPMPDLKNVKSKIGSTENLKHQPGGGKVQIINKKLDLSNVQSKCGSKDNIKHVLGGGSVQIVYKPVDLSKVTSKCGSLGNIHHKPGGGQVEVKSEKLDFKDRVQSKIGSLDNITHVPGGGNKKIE

For the experiment, the target named is Microtubule-associated protein tau (Homo sapiens) (UniProt P10636). The experiment in a line: Transmission Electron Microscopy Assay for Inhibitors of Tau Fibrillization. Particulars: recombinant tau K18 P301L (four-repeat tau fragment) fibrillization, TEM grading; stronger effect = higher value. The text has this:
NIH Molecular Libraries Probe Production Network [MLPCN] NIH Chemical Genomics Center [NCGC] MLPCN Grant: X01 MH083262-01 Assay Provider: Carlo Ballatore, University of Pennsylvania NCGC Assay Overview: The microtubule-associated protein tau is an abundant protein in the axons of neurons that stabilizes microtubules. With its ability to modulate microtubule dynamics, tau contributes directly or indirectly, to key structural and regulatory cellular functions. Particularly important is the influence tau exerts on axonal transport, which allows signaling molecules, trophic factors and other essential cellular constituents to travel along the axons. Under pathological conditions, tau becomes sequestered into insoluble aggregates called neurofibrillary tangles. This phenomenon is believed to have pathological consequences by promoting axonal transport deficits that ultimately lead to synaptic dysfunction and neuronal loss. The ability of compounds to block tau fibrillization was visualized using transmission electron microscopy (TEM). Samples from the tau ThT confirmation assay treated with 100 uM compound (AID 1558) were centrifuged and imaged using TEM. […]
With `CCN(CC)c1ccc2oc(=O)c(C)nc2c1`, the fibril grade (0 = clumped fibrils, 4 = only tiny pieces) was 4 (active).
